JMJD2A Tudor – blocks the human JMJD2A Tudor domain; O75164; AlphaScreen JMJD2A-Tudor / H3K4me3 peptide binding; Potency, µM (titrated, usually from 114 µM), without a hit: top-dose activity change, negative = inhibition, hits mostly inhibitors; actives 4.4% (n = 390,000); AID 504339; further: on the % scale 0 is the no-effect control and ±100 the full control effect; nearly all actives have a fitted effect of over 50% in size
Target sequence (O75164 whole entry, looked up, the tested form may be a part): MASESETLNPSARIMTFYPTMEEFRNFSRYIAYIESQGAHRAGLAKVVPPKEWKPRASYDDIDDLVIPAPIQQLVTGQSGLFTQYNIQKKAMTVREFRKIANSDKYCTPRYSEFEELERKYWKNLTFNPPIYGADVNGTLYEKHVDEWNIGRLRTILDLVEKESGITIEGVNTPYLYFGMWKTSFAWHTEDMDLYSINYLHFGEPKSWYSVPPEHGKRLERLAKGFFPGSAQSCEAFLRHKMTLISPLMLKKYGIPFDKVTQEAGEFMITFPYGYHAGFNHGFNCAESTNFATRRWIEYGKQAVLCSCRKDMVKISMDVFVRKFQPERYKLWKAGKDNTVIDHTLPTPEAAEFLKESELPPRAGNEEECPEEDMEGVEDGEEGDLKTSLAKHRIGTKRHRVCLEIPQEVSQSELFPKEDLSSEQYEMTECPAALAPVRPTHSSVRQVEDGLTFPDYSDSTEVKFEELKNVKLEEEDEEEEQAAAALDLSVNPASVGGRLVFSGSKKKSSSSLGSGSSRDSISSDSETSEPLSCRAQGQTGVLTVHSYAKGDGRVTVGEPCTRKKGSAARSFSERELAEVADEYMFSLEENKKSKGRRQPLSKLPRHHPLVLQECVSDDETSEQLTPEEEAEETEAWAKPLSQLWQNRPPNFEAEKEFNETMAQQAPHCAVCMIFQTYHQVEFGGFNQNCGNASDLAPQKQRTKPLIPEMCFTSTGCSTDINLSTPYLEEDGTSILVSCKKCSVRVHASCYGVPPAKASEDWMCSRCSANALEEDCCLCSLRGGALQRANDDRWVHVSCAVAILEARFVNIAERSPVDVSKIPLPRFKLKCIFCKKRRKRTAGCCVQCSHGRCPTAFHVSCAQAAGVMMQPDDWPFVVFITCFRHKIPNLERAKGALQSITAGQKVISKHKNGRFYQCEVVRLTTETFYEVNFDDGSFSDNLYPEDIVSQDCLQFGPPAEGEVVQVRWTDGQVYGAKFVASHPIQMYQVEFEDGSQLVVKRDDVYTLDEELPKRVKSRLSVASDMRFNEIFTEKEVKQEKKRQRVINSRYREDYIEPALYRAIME
BAZ2B block – blocks human BAZ2B. Q9UIF8. AlphaScreen BAZ2B-H3K14Ac peptide displacement. Potency, µM (series often up to 114 µM), without a hit: top-dose activity change, negative = inhibition, most hits filed as inhibitors. actives 4.4% (n = 360,000); further: on the % scale 0 is the no-effect control and ±100 the full control effect; nearly all actives have a fitted effect of over 60% in size
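AlphaScreen luminescence quantifies BAZ2B engagement of H3K14Ac peptide; the protein and biotinylated peptide are both at 50 nM final, buffer PBS pH 7.4 with 0.01% Tween-20, all steps at room temperature.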
HP1b chromo inh – HP1-beta chromodomain-methylated histone interaction inhibition; P83916; AlphaScreen HP1-beta / biotin-H3K9me3 peptide binding; Potency, µM (series often up to 114 µM), for inactives: top-dose activity change, negative = inhibition, most hits filed as inhibitors; actives 0.56% (n = 390,000); further: nearly all actives have a fitted effect of over 70% in size
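Compound inhibition of the preformed complex between 50 nM HP1-beta and 50 nM biotinylated H3K9me3 peptide was read by AlphaScreen. Buffer was PBS pH 7.4 with 0.01% Tween-20. Incubations ran 30 min at room temperature, with 10 ug/mL donor/acceptor beads.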
L3MBTL1 block – inhibitors of human L3MBTL1; AlphaScreen L3MBTL1–H3K9me1 peptide binding; Potency, µM (doses to about 57.1 µM), without a hit: at the highest dose activity, negative = inhibition, usual class: inhibitors; actives 0.66% (n = 230,000); AID 485360; further: on the % scale 0 is the no-effect control and ±100 the full control effect; nearly all actives have a fitted effect of over 60% in size
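L3MBTL1 50 nM + b-AHA-H3(1-15)K9me1 75 nM, 30 min RT; compound added, 30 min RT; streptavidin donor/Ni-chelate acceptor beads 10 ug/mL each final, 30 min RT dark; AlphaScreen read.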
G9a block – inhibitors of human histone lysine methyltransferase G9a; Q96KQ7; AID 504332; G9a H3K9 monomethylation, AlphaScreen, 2 h; Potency, µM (titrated, usually from 102 µM), for the others: top-dose activity, negative = inhibition, actives largely listed as inhibitors; actives 8.8% (n = 350,000); further: on the % scale 0 is the no-effect control and ±100 the full control effect; nearly all actives have a fitted effect of over 75% in size
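Methyltransferase reactions run at room temperature for 2 h (20 nM enzyme, 500 nM biotin-H3K9 peptide, 20 uM SAM) after a 15 min compound preincubation; product detected by AlphaScreen beads and anti-H3K9me1 antibody.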
Sfp inh – inhibitors of Bacillus subtilis Sfp phosphopantetheinyl transferase; Biochemical Sfp PPTase activity, qHTS; Potency, µM, for inactives: largest response in the series, negative = inhibition, actives largely listed as inhibitors; actives 3.5% (n = 310,000); AID 1490;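 further: the enzyme is Sfp with the accession as filed and its product quenches rhodamine fluorescence; 0% = enzyme reaction without inhibitor and -100% = no enzyme wells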
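Compounds were incubated with enzyme (final 15 nM) for 15 min at room temperature before substrate addition started the reaction. Fluorescence at 525 nm excitation, 598 nm emission was recorded immediately and after 30 minutes.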
An asterisk follows results filed as active; ? = inconclusive; nt = no result given; ! = a repeat was not active; [ ] = remark or other dose. Most compounds without a hit are left out; they make up all but 12% or so of the library. The call rests on the fitted dose curve; in most records, active means well fitted curve in the direction sought with a large enough effect; inconclusive means small, poorly fitted or top-dose-only effect, or another doubt; inactive means no such curve, though single readings can be large; an effect the other way counts as inactive or inconclusive. Potency means the concentration at half of the fitted maximal effect.

SMILES	JMJD2A Tudor	BAZ2B block	HP1b chromo inh	L3MBTL1 block	G9a block	Sfp inh
COc1ccc(C(=O)/C=C/c2cn(CC(O)CN3CCc4ccccc43)c3ccccc23)cc1 (centres undefined)	22.4µM*	?	-30.9%	nt	?	nt
CC(O)CSc1nc2c(c(=O)[nH]c(=O)n2C)n1CC(O)COc1ccccc1 (centres undefined)	-4.5%	-20.1%	-9.0%	12.0%	11.2µM*	-40.8%
Cc1oc(-c2ccccc2)cc1C(=O)Nc1ccc2ccccc2c1	4.1%	-27.9%	43.6%	-5.0%	-48.4%[0.501 µM]	89.1µM*
COc1ccc(-c2nc3ccccc3c(=O)n2Cc2ccccc2)cc1CNc1ccc(NC(C)=O)cc1	50.1µM*	nt	nt	nt	nt	nt
CCc1ccc2[nH]c(=O)c(CN(Cc3ccccc3)Cc3nnnn3C(C)(C)C)cc2c1	-26.9%[57.1 µM]	nt	1.5%[57 µM]	nt	nt	nt
O=C(COc1cc(F)ccc1[N+](=O)[O-])Nc1ccc(N2CCOCC2)cc1	-1.0%	5.1%	14.1%	nt	-45.2%	-11.6%
Cc1ccc2cc3cc(C(=O)NCCCN4CCCC4)oc3nc2c1	?	-15.8%	22.4%	nt	79.4µM*	18.3%
COC(=O)C1(Cc2ccccc2)NC(c2ccccc2C)C2C(=O)N(c3ccc4c(c3)OCO4)C(=O)C21 (centres undefined)	-29.4%	3.8%	9.2%	-1.1%	0.794µM*	1.8%
CN(C1=C(NC(=O)c2ccccc2)C(=O)c2ccccc2C1=O)C1CCS(=O)(=O)C1 (centres undefined)	?	50.1µM*	-14.5%	-28.8%	?	20µM*
COc1ccc2nc(C)cc(N/N=C/c3ccccc3)c2c1	?	-2.4%	-2.2%	1.0%	-11.1%[12.7 µM]	nt
Cc1cc(C)nc(CCNC(=O)CC2C(=O)NCCN2Cc2ccc(F)cc2Cl)n1 (centres undefined)	-7.3%	-5.2%	16.2%	nt	44.7µM*	-6.9%
CCOC(=O)c1[nH]cnc1C(=O)Nc1cccc(OC)c1	?	?	29.3%	nt	28.2µM*!	5.3%
CCN(c1ccccc1)S(=O)(=O)c1ccc(C(=O)N(CCCN(C)C)c2nc3c(C)cccc3s2)cc1	44.7µM*	28.2µM*	-19.4%	nt	nt	-14.5%
CCN(CC)CCC(c1ccc(N(C)C)cc1)c1c(OC)cc(OC)c2c1OC(=O)CC2c1ccc(N(C)C)cc1 (centres undefined)	12.6µM*	nt	14.1µM*	nt	nt	8.7%
CCc1ccccc1NC(=O)Cn1c(=O)n(Cc2ccco2)c(=O)c2ccccc21	-5.1%	-14.2%	20.6%	nt	?	nt
CNC(=O)CSc1nnc(NC(=O)Nc2ccccc2)s1	-3.9%	2.2%	98.9%	nt	15.8µM*	nt
CC(=O)Nc1ccc(NS(=O)(=O)c2c(C(=O)N3CCCCCC3)c(C)n(C)c2C)cc1	-23.0%	-10.4%	-15.3%	nt	12.8%[59 µM]	nt
C=CCN(C(=O)CSC1=NC(=O)CN1C(C)=O)c1nc(C)c(-c2ccccc2)s1	?	35.5µM*	7.7%	nt	39.8µM*	-5.1%
Cc1cnc(C(=O)OCC(=O)NC(=O)c2ccccc2)cn1	-13.8%	?	10.4%	-18.2%	44.7µM*	nt
CNC(=O)C1CCC(Cn2c(=O)c3sccc3n(CC(=O)Nc3cc(C)cc(C)c3)c2=O)CC1 (centres undefined)	-5.7%	-2.2%	32.5%	nt	-3.6%[59 µM]	nt
COC1=C2C[C@H](C)C[C@H](OC)[C@@H](O)[C@@H](C)C=C(C)[C@H](OC(N)=O)[C@@H](OC)C=CC=C(C)C(=O)NC(=CC1=O)C2=O	?	nt	16.3%	nt	nt	nt
CC1(O)CC(c2ccc(Cl)cc2)=NN1C(=O)c1ccc([N+](=O)[O-])cc1 (centres undefined)	-24.1%[11.4 µM]	14.1µM*	?	?	?	17.4%
Cc1ccc(C(=O)N2CCCCC2)cc1NC1=C(Cl)C(=O)N(Cc2ccccc2)C1=O	-25.7%	-33.6%	30.4%	-10.8%	-5.3%[2.33 µM]	nt
CCCc1cc(Nc2cccc(OC)c2)n2ncnc2n1	-25.4%	-4.3%	0.3%	5.7%	-32.2%[59 µM]	2.6%
O=C(NCc1ccco1)C1CC(c2ccccc2C(F)(F)F)=NO1 (centres undefined)	-11.8%	-1.3%	33.1%	nt	5.8%[59 µM]	-8.8%
SMILES	JMJD2A Tudor	BAZ2B block	HP1b chromo inh	L3MBTL1 block	G9a block	Sfp inh
COc1ccc(C2Nc3ccccc3C(=O)N2Cc2ccccc2)cc1COc1ccc(NC(=O)c2ccccc2)cc1 (centres undefined)	-25.9%	nt	nt	nt	nt	nt
Cc1ccc2oc(=O)c(/C=C(\O)CC(C)C)nc2c1	-16.9%	-35.3%	17.8%	4.5%	50.1µM*	2.5%
COc1ccc(C(=O)N=C2SC3CS(=O)(=O)CC3N2Cc2ccc(F)cc2)cc1 (centres undefined)	-6.9%	-6.6%	27.2%	nt	nt	-5.4%
COCCCNC(=O)Cn1c(=O)n(-c2ccccc2)c(=O)c2c1c1cc(OC)ccc1n2C	-12.1%	-5.7%	6.4%	nt	-8.0%[59 µM]	nt
O=S(=O)(c1ccc(-c2n[nH]c(=S)o2)cc1)N1CCCC1	-10.6%	-15.2%	3.2%	nt	35.5µM*	-19.8%
COc1ccc(NC(=O)CSc2nc3[nH]ncc3c(=O)[nH]2)cc1OC	?	-24.1%	34.2%	10.4%	44.7µM*	nt
Cc1cc(Nc2ccccc2F)n2ncnc2n1	-12.7%	5.7%	49.8%	9.6%	50.1µM*	11.0%
COc1ccccc1C(=O)NC1(C(F)(F)F)C(=O)Nc2c1c(=O)[nH]c(=O)n2CCc1ccccc1 (centres undefined)	-3.8%	-26.7%	20.3%	nt	-7.0%[59 µM]	nt
O=C(Nc1cccc(C(F)(F)F)c1)/C(=C\c1ccco1)NC(=O)c1cccs1	-15.1%	-2.0%	4.7%	3.3%	23.4%[59 µM]	-11.6%
O=C(CSc1nc(-c2ccccc2)c(-c2ccccc2)[nH]1)NCc1ccco1	39.8µM*	-28.9%	-19.4%	nt	?	15.6%
Cc1ccc(CNC(=O)CN(C)S(=O)(=O)c2ccc3c(c2)c(=O)n(C)c(=O)n3C)cc1	-12.5%	-14.5%	27.2%	nt	-7.3%[59 µM]	nt
Cc1nc(C)c(C(=O)Nc2nc3c(C)cccc3s2)o1	35.5µM*	35.5µM*	?	20µM*	14.1µM*	50.1µM*
COc1cc(NC(=O)CCc2c(C)nn(-c3ccc(N4CCCCC4)nn3)c2C)cc(OC)c1OC	-11.0%	-18.4%	29.8%	nt	6.7%[59 µM]	nt
Cc1ccc(Nc2ncccc2C(N)=O)cc1[N+](=O)[O-]	-14.7%	-30.1%	-11.6%	2.8%	35.5µM*	-11.2%
Cc1ccc(NC(=O)c2cc(NC(=O)c3ccco3)ccc2N2CCOCC2)cc1	-1.4%	5.8%	27.9%	-29.1%[11.4 µM]	-29.8%[59 µM]	-6.6%
C/C(CCc1ccc2c(c1)OCO2)=N\N=C(/N)SC1CC(=O)N(c2ccc(Cl)cc2)C1=O (centres undefined)	?	-2.3%	-1.8%	-4.1%	-26.6%[59 µM]	56.2µM*
CCN(CCO)c1ccc(-n2c(N)c(C(=O)OC)c3nc4ccccc4nc32)cc1	79.4µM*	?	-5.9%	-4.4%	35.5µM*	-24.0%
Cc1ccc(-c2[nH]c(-c3ccc(C(=O)O)cc3)nc2-c2ccccc2)cc1	?	?	-33.5%	-13.0%	?	-1.7%
O=C(NC1C(=O)NNC1c1ccccc1)c1ccc(F)cc1 (centres undefined)	-11.8%	5.3%	38.5%	-3.0%	-19.5%[59 µM]	4.1%

From PubChem BioAssay
